This is a sample that favours compounds with a hit; in the whole collection about 7.1% have one here.
LASV entry inh – qHTS for Inhibitors of binding or entry into cells for Lassa Virus; Potency, µM (series often up to 49.2 µM), for the others: at the highest dose activity change, negative = inhibition, usual class: inhibitors; AID 720533, 2013; 18,000 compounds, 4.1% hits; Lassa virus pseudotyped entry inhibition, cell-based qHTS
MARV entry inh – qHTS for Inhibitors of binding or entry into cells for Marburg Virus; AID 720532, 2013; Potency, µM (doses to about 49.2 µM), inactives show at the top dose activity change, negative = inhibition, actives largely listed as inhibitors; Marburg virus pseudotype entry/binding inhibition, cell-based; 18,000 compounds, 6.5% hits
* hit, by the source's call; ? = inconclusive; . = no result given; ! = a repeat was not active; [ ] = remark or other dose. Calls follow the shape of the full dose curve; tested in HEK293 cells. % is scaled to controls: 0 for no effect and ±100 for the full control effect; potency is read from the fitted curve at half-maximal effect.

SMILES | LASV entry inh | MARV entry inh
Cc1cc(C)c(OCc2cn(CC(=O)c3ccc(O)cc3)nn2)c(C)c1 | -22% | 11%
CCCCC#C[C@@H]1C=C[C@H](Oc2ccc(C(=O)OC)cc2)[C@@H](COC(=O)OCC)O1 | 6%[8.59 µM] | 16%[8.59 µM]
COc1ccc2cc1Oc1ccc(cc1)C[C@H]1c3cc(c(OC)cc3CCN1C)Oc1c(OC)c(OC)cc3c1[C@H](C2)N(C)CC3 | 13µM* | 3.5µM*
COC(=O)N[C@H](C(C(=O)OC)=C(C)NCc1ccccc1)c1ccco1 | 13%[8.59 µM] | -24%[8.59 µM]
CC(C)[C@@]1(NC(=O)[C@@H]2C[C@@H]3c4cccc5[nH]cc(c45)C[C@H]3N(C)C2)O[C@@]2(O)[C@@H]3CCCN3C(=O)[C@H](Cc3ccccc3)N2C1=O | 35µM*! | 7.1µM*
C#CCN1C(=O)[C@]2(OCCC=C[C@@H]2C)c2cc(OC)ccc21 | 5%[8.59 µM] | 9%[8.59 µM]
Cc1[nH]c(/C=C2/C(=O)Nc3ccc(S(=O)(=O)Cc4c(Cl)cccc4Cl)cc32)c(C)c1C(=O)N1CCCC1CN1CCCC1 (stereo not given) | -4% | 14µM*
O=c1[nH]c2ccccc2n1C1CCN(CCCC(c2ccc(F)cc2)c2ccc(F)cc2)CC1 | 25µM*! | 14µM*
O=c1oc2c(O)c(O)cc3c(=O)oc4c(O)c(O)cc1c4c23 | -2% | 1µM*
Cc1cccc(CN2CCN([C@@H]3C[S+](=O)([O-])N[C@@H]3COCc3ccccc3)CC2)c1 | -10% | -18%
C=C(C[C@@]1(C(=O)OC)C=C[C@@H](C)[C@H](c2ccccc2Br)N1C(=O)C(F)(F)F)c1ccccc1 | -4%[8.59 µM] | -14%[8.59 µM]
O=S1(=O)C=CCN1C1CCCC1 | 8% | 30%
CCCCCC(=O)O[C@]1(C(C)=O)CC[C@H]2[C@@H]3CCC4=CC(=O)CC[C@]4(C)[C@H]3CC[C@@]21C | 32µM* | ?
CCN1C(=O)NC(c2ccco2)C(C(=O)OC)=C1C (stereo not given) | -20%[8.59 µM] | 5%[8.59 µM]
CCOC(=O)CCN1C(=O)[C@@H]2[C@H]3[C@H](O)[C@H](O)CC(=NO[C@@H]4O[C@H](COC(C)=O)[C@@H](OC(C)=O)[C@H](OC(C)=O)[C@@H]4OC(C)=O)[C@H]3CC[C@H]2C1=O | -16%[8.59 µM] | -6%[8.59 µM]
COCOCCn1cc(CN2CCS(=O)(=O)N(Cc3ccc(-c4ccccc4)cc3)C(C)C2=O)nn1 (stereo not given) | -7% | 10%
O=S1(=O)c2cccc(Cl)c2OC[C@H](c2ccccc2)N1Cc1cccc(Cl)c1 | -17% | ?
COc1cc(CN2CCOc3ccc(CN4CCN(CCO)CC4)cc3C2)ccc1F | 14% | 3%
CCC(=O)O[C@H]1CC[C@H]2[C@@H]3CCc4cc(O)ccc4[C@H]3CC[C@]12C | ? | -30%
COc1ccc(CCN(C)Cc2cc(-c3cncnc3)ccc2O)cc1OC | -10% | -13%
Cn1cnc2c(NCc3ccccc3)nc(NCCO)nc21 | -2% | 3%
CC(C)C(=O)OCC(=O)[C@@]12O[C@H](C3CCCCC3)O[C@@H]1C[C@H]1[C@@H]3CCC4=CC(=O)C=C[C@]4(C)[C@H]3[C@@H](O)C[C@@]12C | 28µM* | ?
CCCCCC(=O)N1C[C@H](n2cc(COC(=O)c3ccccc3)nn2)[C@@H](O)C[C@H]1c1ccc(OC)cc1 | 11% | 9%
C[C@H]1CN(CCc2ccccc2)C(=O)[C@H]1CC(=O)Nc1ccc(Br)cc1 | . | -8%
CCCCCCN1C[C@@H](O)[C@H](n2cc(COC(=O)c3ccccc3)nn2)C[C@H]1c1ccc(Cl)cc1 | -24% | -12%
O=C1Cc2c([nH]c3ccc(Br)cc23)-c2ccccc2N1 | -4% | 5%
CC(C)ON(CC(=O)NO)S(=O)(=O)c1ccc(-c2ccccc2)cc1 | -26% | 13%
C=NCc1cc2c(OC[C@@H](O)CNC(C)(C)C)cccc2[nH]1 | 0% | ?

Screening results deposited in PubChem BioAssay by National Center for Advancing Translational Sciences (NCATS).
